Laboratory results as given in PubChem BioAssay.

Test: MRP1 drug-resistance reversers in H69AR cells – cell-based, doxorubicin co-treatment, pilot screen (AID 601)
Details: H69AR cells, CellTiter-Glo, 72 h; compound alone cytotoxicity; at 10 µM

| SMILES | viability [%] |
| --- | --- |
| CN/C(=C/[N+](=O)[O-])NCCSCc1ccc(CN(C)C)o1 | 94.2 |
| CC1Oc2ccccc2N(CC(=O)NCc2cccs2)C1=O (centres undefined) | 108 |
| COCCn1c(C)cc(C(=O)COC(=O)c2ccc(N3CCCC3=O)cc2)c1C | 92.3 |
| Cc1ccc(S(=O)(=O)N2CCN(C(=O)N3CCOCC3)C2c2ccc(N(C)C)cc2)cc1 (centres undefined) | 110 |
| C/C(=C\c1ccco1)C1C(C#N)=C(N)OC2=C1C(=O)CC(C)(C)C2 (centres undefined) | 80.1 |
| CC(=O)SCC(=O)N=c1sc2cc(F)ccc2n1C | 93.4 |
| COCCNC(=O)C(c1ccc(C)o1)N(Cc1cccs1)C(=O)c1snc(C(N)=O)c1N (centres undefined) | 86.4 |
| c1ccc(-c2oc3ncnc(NCCN4CCOCC4)c3c2-c2ccccc2)cc1 | 73.3 |
| CCOC(=O)C1=C(C)Nc2nc(SCC(=O)OC)nn2C1c1cc(F)cc(F)c1 (centres undefined) | 92.9 |
| Cc1ccc(-c2nnc3c4ccccc4c(C)nn23)cc1S(=O)(=O)N1CCN(C)CC1 | 74 |
| CCCCCC#CCC#CCC#CCC#CCCCC(=O)O | 93.6 |
| CCn1c(SCC(=O)N2CCN(c3ccc(Cl)cc3)CC2)nc2ccccc2c1=O | 78.6 |
| O=C(OC1CCc2ccccc2C1=O)c1ccccc1O (centres undefined) | 78.6 |
| c1cc2c(cc1Cn1cnnn1)OCO2 | 105 |
| Cc1cc(C)c(NC(=O)CSc2nnc(-c3ccncc3)n2Cc2ccco2)c(C)c1 | 97.4 |
| CC1CCCCN1C(=O)Cn1nnc(-c2cccnc2)n1 (centres undefined) | 103 |
| CCc1ccccc1NC(=O)c1ccoc1C | 101 |
| COc1ccccc1NC(=O)NC(N)=O | 96.4 |
| Cc1nc(-c2ccccc2)sc1C(N)=O | 94.4 |
